# Reference: the supplement of paper PMC11865577
# Key:
# Test in all cases: normalised indicator fluorescence (fraction of RNA + indicator signal without compound); higher = less displacement of indicator (weaker competition)
# Details in all cases: compound concentration: 5 uM, 30 min
# hsa-mir-191 loop = system: hsa-mir-191 loop
# Summary of the method: (§1)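 In 96-well plates, RNA was combined with a TO-PRO-1 or TO-PRO-3 indicator in 20 mM phosphate pH 7.0 containing 20 mM NaCl and 80 mM KCl. Each compound was added as 0.25 μL of a 1 mM DMSO stock, giving about 5 uM final, and fluorescence was read on an Infinite 200 PRO after 30 min (excitation 485 or 620 nm). Values are the blank-corrected indicator fluorescence (buffer plus indicator subtracted) divided by the signal of RNA plus indicator without compound, averaged over two independent experiments.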
# hsa-mir-21 loop = system: hsa-mir-21 loop
# Summary of the method: as §1
# hsa-mir-221 loop = system: hsa-mir-221 loop
# Summary of the method: as §1
# hsa-mir-374a loop = system: hsa-mir-374a loop
# Summary of the method: as §1
# hsa-mir-6850 loop = system: hsa-mir-6850 loop
# Summary of the method: as §1
# [1] = indicator: TO-PRO-1 0.1 uM, RNA concentration: 0.1 uM
# [2] = indicator: TO-PRO-3 0.5 uM, RNA concentration: 0.5 uM
SMILES,normalised indicator fluorescence (hsa-mir-191 loop; [1]),normalised indicator fluorescence (hsa-mir-191 loop; [2]),normalised indicator fluorescence (hsa-mir-21 loop; [1]),normalised indicator fluorescence (hsa-mir-21 loop; [2]),normalised indicator fluorescence (hsa-mir-221 loop; [1]),normalised indicator fluorescence (hsa-mir-221 loop; [2]),normalised indicator fluorescence (hsa-mir-374a loop; [1]),normalised indicator fluorescence (hsa-mir-374a loop; [2]),normalised indicator fluorescence (hsa-mir-6850 loop; [1]),normalised indicator fluorescence (hsa-mir-6850 loop; [2])
COc1ccc(C2CC(=O)c3c(O)cc(OC4OC(COC5OC(C)C(O)C(O)C5O)C(O)C(O)C4O)cc3O2)cc1OC (centres undefined) [Methyl hesperidin],0.968,1.08,0.942,0.97,1.05,1.03,1.14,1.14,0.967,1.07
Oc1ccc(-c2nc(-c3ccc(F)cc3)c(-c3ccncc3)[nH]2)cc1,1.1,1.04,0.993,1.03,1.08,1.13,1.09,1.2,0.999,1.04
N#Cc1c(NC(=O)c2cccc3ccccc23)sc2c1CCCC2,1.04,0.988,1.02,1.01,0.919,1.02,,0.983,1.08,1.02
CC(C)(O)[C@@H]1CC[C@](C)([C@H]2[C@@H](O)C[C@@]3(C)[C@@H]4C[C@H](O)[C@H]5C(C)(C)[C@@H](O[C@@H]6OC[C@@H](O)[C@H](O)[C@H]6O[C@@H]6O[C@H](CO)[C@@H](O)[C@H](O)[C@H]6O)CC[C@@]56C[C@@]46CC[C@]23C)O1 [Astragaloside III],1.09,1.07,1.01,1.02,1.06,1.07,1.04,1.19,0.952,1.11
